# BoNT-A LC inh2: BoNT A light chain protease inhibition; inhibition, % at 10 µM; 0.17% of 360,000 active; multiplex microsphere protease substrate cleavage, flow cytometry; AID 588499; further: plate controls were buffer without enzyme for full effect and enzyme alone for no effect
# Anthrax LF prot: blocks Bacillus anthracis lethal factor protease | P15917 | multiplex microsphere protease cleavage assay, LF | inhibition, % at 10 µM | 0.12% of 360,000 active; further: plate controls were buffer without enzyme for full effect and enzyme alone for no effect
# Bead autofluor: counter-screen for toxin protease inhibitors: compound fluorescence; 3.1% of 360,000 active; fluorescence intensity (concentration not given with the values); compound autofluorescence counterscreen, microsphere flow cytometry; active compounds read high; AID 624483; in the data active means fluorescence intensity above about 16000; inconclusive means no clear call, values can overlap the other calls
# MazF activator: increases E. coli MazEF RNase cleavage of RNA; P0AE70; FAM/BHQ RNA-DNA oligo cleavage fluorescence, 5 h; activation, % at 20 µM; 0.32% of 350,000 active; AID 504720; in the data active means activation above about 50%
# Target sequence (P0AE70 whole entry, looked up): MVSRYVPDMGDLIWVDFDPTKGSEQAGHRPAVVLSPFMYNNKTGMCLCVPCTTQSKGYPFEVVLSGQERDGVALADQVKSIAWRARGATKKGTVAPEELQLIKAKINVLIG
# BoNT F protease: inhibitors of Botulinum neurotoxin F light chain protease. Multiplex microsphere protease cleavage assay, flow cytometry. inhibition, % at 10 µM. 0.22% of 360,000 active. AID 588497; in the data active means inhibition above about 35%, passing the limit was not always enough; inconclusive means no clear call, values can overlap the other calls; further: plate controls were buffer without enzyme for full effect and enzyme alone for no effect
# * marks the source's active call; other numbers are inactive results; ? = inconclusive; nt = not tested or not shown; + = active, no number. Shown are actives, neighbours in structure and some others; about 3.6% of the full set was active somewhere. Unless noted, no stated cut-off is given here; in the data, active means inhibition above about 30%; inconclusive means no clear call, values can overlap the other calls; inactive means below that.
SMILES,BoNT-A LC inh2,Anthrax LF prot,Bead autofluor,MazF activator,BoNT F protease
CCCCN1C(=O)C(CC(=O)NCC2CCCCC2)CC(C(=O)N(C(C)C)C(C)C)=C1C (stereo not given),0,1,3450,10,-3
O=[N+]([O-])c1ccc2[nH]c(O)c(N=Nc3ccc(F)cc3)c2c1,0,-13,3885,316*,14
C[C@H](CO)N1C[C@H](C)[C@@H](CN(C)Cc2ccncc2)OCc2cnnn2CCCC1=O,0,-6,3713,13,7
Nc1nc(Br)c2c(F)cccc2c1-c1ccc(F)cc1,3,0,22286*,7,2
CCOC(=O)/C(=N\Nc1cccc(C(F)(F)F)c1)N(CCOC)CCOC,?,0,22213*,-7,-8
Clc1ccc(Oc2cnc3ccccc3n2)cc1,-2,-3,24944*,-9,-4
O=[N+]([O-])c1cc(C(F)(F)F)ccc1NCC1CCCO1 (stereo not given),-6,10,3747,92*,?
Nc1cc(=O)[nH]c(SCCSc2ccccc2)n1,2,11,3211,2,?
O=C(NC1CCCN(Cc2ccc(Cl)cc2)C1)c1ccccc1-c1ncc[nH]1 (stereo not given),-1,1,7536,13,3
COc1cc(Cl)ccc1OC1(C)CCN(Cc2ccc(SC)cc2)C1 (stereo not given),-1,4,3672,nt,-8
COc1ccc(-c2cc(Cl)cc3c(=O)c4ccccc4n(C)c23)cc1F,22,14,4012,-14,13
NC(c1csc(Nc2cc(Oc3ccccc3)ncn2)n1)c1ccccc1Cl (stereo not given),-1,-2,2898,nt,-12
Cc1cc(C(=O)Nc2nnc(C(F)(F)F)s2)no1,0,1,22963*,5,0
CCn1c(CCNC(=O)c2ccc(OC)cc2)nnc1SCC(=O)Nc1ccccc1F,0,-3,3233,-4,-6
COC(=O)c1cc(C(=O)OC)cc(N2C(=O)CC(NNC(=O)c3ccc(C)cc3)C2=O)c1 (stereo not given),0,0,2657,-3,-8
CC1(C(=O)Nc2cnc3ccccc3c2)CCN1Cc1cc2ccccc2o1 (stereo not given),-1,-10,4061,nt,-4
COc1ccccc1CNS(=O)(=O)c1ccc(NC(C)=O)cc1,-2,-2,22915*,0,-2
CCOC(=O)c1nn(-c2ccccc2)c(=O)cc1SC(C)CC (stereo not given),-2,0,23432*,-9,-3
Cc1ccc(S(=O)(=O)c2nc(C)oc2N2CCOCC2)cc1,0,2,4543,8,-6
O=C1N(c2ccc(Cl)c(Cl)c2)CN(Cc2ccccc2)CN1n1cnnc1,-3,2,17448*,-5,-8
CC(C)c1ccc(CN(C(=O)C2COc3ccccc3O2)C2CCS(=O)(=O)C2)cc1 (stereo not given),-1,-5,16571*,-12,-5
CCn1ncc(C2=NOC(C(=O)NCc3ccc(Cl)cc3)C2)c1C (stereo not given),2,3,21413*,2,3
CCC(Sc1nc2cc3c(cc2c(=O)n1Cc1ccco1)OCO3)C(=O)Nc1ccccc1OC (stereo not given),?,-1,23027*,-68,-1
Cc1nc(C(=O)Nc2ccc(Cl)cc2Cl)nn1-c1cc(OC(C)C)c(Cl)cc1Cl,0,6,9951,1,7
CC(=O)C1=CCC(c2ccc(Br)cc2)N(S(=O)(=O)c2ccc(C)cc2)C1 (stereo not given),-1,-4,5921,nt,-8
SMILES,BoNT-A LC inh2,Anthrax LF prot,Bead autofluor,MazF activator,BoNT F protease
CC1CCCN(CCOCCOc2ccc(Br)cc2Cl)C1 (stereo not given),1,0,2691,5,6
O=c1c(Cl)c(Cl)cnn1Cc1nnc(-c2ccccc2Br)o1,0,0,2290,-1,-1
CC1CCN(C(=O)C2CCCN2S(=O)(=O)c2ccc(Cl)cc2)CC1 (stereo not given),0,0,6447,-3,1
C/C(=N\NC(=O)c1nnn(-c2nonc2N)c1CSc1ccc(C)cc1)c1cccs1,0,5,2967,-48,-5
CC1CCCN(C(=O)C(=O)c2cn(CC(=O)N3CCCCCC3)c3ccccc23)C1 (stereo not given),35*,28,7036,5,13
Cc1oc2nc(SCC(=O)NCCCO)nc(N)c2c1C,-1,-2,22217*,-3,0
O=C1CC(=O)N(c2ccc(Cl)cc2Cl)C(=O)N1,3,-4,21690*,7,4
Cc1nc(Cl)c(C#N)cc1-c1ccccc1,0,2,19692*,10,-2
COc1ccc(C(=O)N2CCCC(CCC(=O)NCc3ccccc3F)C2)c(OC)n1 (stereo not given),2,0,5903,7,-3
Cc1ccc2nc(SCC(=O)Nc3nonc3C)[nH]c2c1,-2,-3,3814,-4,-12
COC(=O)c1oc2ccc(Br)cc2c1-n1cccc1,0,-13,2560,-4,-1
O=C(NCC1CCCN(C(=O)c2cc(Cl)ccc2F)C1)c1ccc(F)cc1 (stereo not given),-1,5,5742,2,4
Cn1ncc(Br)c1C(=O)NC1CCCCCC1,-1,2,6754,8,2
COC(=O)C1=C(C)N(Cc2ccco2)C(=O)/C1=C\c1ccc(N(C)C)cc1,-1,-3,9085,+,-5
C=CCN(CC(=O)NC1CC1)S(=O)(=O)c1cccc(C(F)(F)F)c1,0,-5,3994,5,1
O=C(OCC#CCSc1nnc(-c2ccccc2)o1)c1cccs1,-2,-3,17034*,-7,-3
CCc1nc2ccc(C(=O)N3CCN(C)CC3)cn2c1N(CCC(C)C)CCN(C)C,0,-4,3738,nt,-8
Cc1ccc(S(=O)(=O)CCC(=O)OCC(=O)Nc2ccc(N3CCOCC3)cc2)cc1,-2,6,5735,-3,10
CCOC(=O)C1=C(COC(=O)Cc2ccc(Cl)cc2)NC(=O)NC1C (stereo not given),0,5,3823,6,-13
CCC(CC)C(=O)Nc1ccc(Sc2ccc([N+](=O)[O-])cc2)cc1,3,-3,19877*,7,-1
CCOC(=O)C1=C(C)NC(=O)NC1c1ccc(Cl)cc1Cl (stereo not given),3,-8,20836*,7,2
O=C(Cc1ccc([N+](=O)[O-])cc1)N1N=C(c2ccncc2)CC1(O)C(F)(F)F (stereo not given),0,0,4461,6,-2
CCCn1c(SCC(=O)N2CCN(c3ccc(OC)cc3)CC2)nc2c1c(=O)n(C)c(=O)n2C,0,-2,19577*,-3,-1
CCOc1ccc2[nH]c(=O)c(C(c3nnnn3C3CCCCC3)N3CCN(CC)CC3)cc2c1 (stereo not given),?,2,21002*,6,-2
CC(=O)Nc1cc(-c2nn(C)c(=O)c3ccccc23)ccc1N1CCCCC1,0,-2,16582*,-4,3
COc1cc(-c2nn3c(COc4ccccc4)nnc3s2)cc(OC)c1OC,-1,2,23486*,5,1
O=C1NC(=O)C2(Cc3ccccc3N3CCCC32)C(=O)N1c1ccccc1 (stereo not given),1,-1,3927,2,-5
O=C(C1CCC(=O)N1Cc1ccc(F)cc1)N1CCC2(CC1)OCCO2 (stereo not given),0,-1,2815,-5,2
O=C(Nc1ccccc1)N1CCN(c2ccccn2)CC1,-1,3,3348,-3,6
